Experimental data taken from PubChem BioAssay AID1159580 (chemical genetic matrix, 2015).
Where “and” joins values, the source holds several entries; their conditions need not be identical. Equal entries are not always repeated. The campaign covered roughly 5,500 compounds. About 2,000 (36%) were called active. Another 18% or so got no clear call; they are omitted. No stated cut-off is given here; in the data, active means normalized growth mostly below about 0.91 (no sharp cut-off); inconclusive means no clear call, values can overlap the other calls; inactive means mostly above about 0.92. This is one part of the list.

Assay: chemical genetic growth profiling, strain panel (AID 1159580);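 further: tested at 20 µM; growth read once vehicle control cultures reached saturation at 30 °C; 1 = growth at the plate median or of vehicle wells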
Conditions: growth OD

Measured: normalized growth

COc1ccc2oc(-c3ccccc3)c(OC)c(=O)c2c1
active: S. cerevisiae deletion strains, locus YAL013W, strain DEP1, stronger effect = lower value 0.903 | S. cerevisiae deletion strains, locus YCL029C, strain bik1, stronger effect = lower value 0.906 | S. cerevisiae deletion strains, locus YDL035C, strain GPR1, stronger effect = lower value 0.846 | S. cerevisiae deletion strains, locus YDL074C, strain BRE1, stronger effect = lower value 0.71 | S. cerevisiae deletion strains, locus YDL101C, strain DUN1, stronger effect = lower value 0.888 | S. cerevisiae deletion strains, locus YDL134C, strain PPH21, stronger effect = lower value 0.828 | S. cerevisiae deletion strains, locus YDL192W, strain arf1, stronger effect = lower value 0.858 | S. cerevisiae deletion strains, locus YDR101C, strain arx1, stronger effect = lower value 0.887 | S. cerevisiae deletion strains, locus YDR162C, strain NBP2, stronger effect = lower value 0.719 | S. cerevisiae deletion strains, locus YDR318W, strain mcm21, stronger effect = lower value 0.808 | S. cerevisiae deletion strains, locus YDR388W, stronger effect = lower value 0.892 | S. cerevisiae deletion strains, locus YDR502C, strain sam2, stronger effect = lower value 0.867 | S. cerevisiae deletion strains, locus YER110C, stronger effect = lower value 0.861 | S. cerevisiae deletion strains, locus YER167W, strain BCK2, stronger effect = lower value 0.801 | S. cerevisiae deletion strains, locus YGL086W, strain mad1, stronger effect = lower value 0.882 | S. cerevisiae deletion strains, locus YGL248W, strain PDE1, stronger effect = lower value 0.814 | S. cerevisiae deletion strains, locus YGR078C, strain PAC10, stronger effect = lower value 0.748 | S. cerevisiae deletion strains, locus YGR135W, strain pre9, stronger effect = lower value 0.784 | S. cerevisiae deletion strains, locus YGR229C, strain SMI1, stronger effect = lower value 0.58 | S. cerevisiae deletion strains, locus YGR252W, strain gcn5, stronger effect = lower value 0.68 | S. cerevisiae deletion strains, locus YHR079C, strain IRE1 (second series), stronger effect = lower value 0.828 | S. cerevisiae deletion strains, locus YHR129C, strain ARP1, stronger effect = lower value 0.874 | S. cerevisiae deletion strains, locus YHR200W, strain rpn10, stronger effect = lower value 0.897 | S. cerevisiae deletion strains, locus YIR030C, strain dcg1, stronger effect = lower value 0.879 | S. cerevisiae deletion strains, locus YJL168C, strain set2, stronger effect = lower value 0.912 | S. cerevisiae deletion strains, locus YJL187C, strain SWE1 (second series), stronger effect = lower value 0.855 | S. cerevisiae deletion strains, locus YJR075W, strain HOC1, stronger effect = lower value 0.844 | S. cerevisiae deletion strains, locus YKL009W, strain mrt4, stronger effect = lower value 0.877 | S. cerevisiae deletion strains, locus YKR001C, strain vps1, stronger effect = lower value 0.764 | S. cerevisiae deletion strains, locus YLR058C, strain SHM2, stronger effect = lower value 0.88 | S. cerevisiae deletion strains, locus YLR268W, strain sec22, stronger effect = lower value 0.807 | S. cerevisiae deletion strains, locus YLR330W, strain CHS5, stronger effect = lower value 0.899 | S. cerevisiae deletion strains, locus YLR342W, strain FKS1 (second series), stronger effect = lower value 0.69 | S. cerevisiae deletion strains, locus YLR418C, strain cdc73, stronger effect = lower value 0.592 | S. cerevisiae deletion strains, locus YML016C, strain PPZ1, stronger effect = lower value 0.919 | S. cerevisiae deletion strains, locus YML032C, strain rad52, stronger effect = lower value 0.53 | S. cerevisiae deletion strains, locus YML124C, strain tub3, stronger effect = lower value 0.924 | S. cerevisiae deletion strains, locus YMR078C, strain ctf18, stronger effect = lower value 0.805 | S. cerevisiae deletion strains, locus YMR223W, strain ubp8, stronger effect = lower value 0.83 | S. cerevisiae deletion strains, locus YMR263W, strain SAP30, stronger effect = lower value 0.838 | S. cerevisiae deletion strains, locus YNL067W, strain RPL9B, stronger effect = lower value 0.837 | S. cerevisiae deletion strains, locus YNL233W, strain BNI4, stronger effect = lower value 0.78 | S. cerevisiae deletion strains, locus YNL271C, strain bni1, stronger effect = lower value 0.916 | S. cerevisiae deletion strains, locus YNL298W, strain CLA4, stronger effect = lower value 0.884 | S. cerevisiae deletion strains, locus YNL307C, strain MCK1, stronger effect = lower value 0.29 | S. cerevisiae deletion strains, locus YNR052C, strain pop2, stronger effect = lower value 0.899 | S. cerevisiae deletion strains, locus YOL006C, strain TOP1, stronger effect = lower value 0.359 | S. cerevisiae deletion strains, locus YOL147C, strain pex11, stronger effect = lower value 0.854 | S. cerevisiae deletion strains, locus YOR144C, strain elg1, stronger effect = lower value 0.92 | S. cerevisiae deletion strains, locus YOR184W, strain ser1, stronger effect = lower value 0.684 | S. cerevisiae deletion strains, locus YOR316C, strain cot1, stronger effect = lower value 0.916 | S. cerevisiae deletion strains, locus YPR119W, strain clb2, stronger effect = lower value 0.919 | S. cerevisiae deletion strains, locus YPR163C, strain tif3, stronger effect = lower value 0.634 | S. cerevisiae deletion strains, locus YPR167C, strain met16, stronger effect = lower value 0.916 | S. cerevisiae deletion strains, strain wtn01, stronger effect = lower value 0.832 | S. cerevisiae strains, strain wild type, stronger effect = lower value 0.895
0.674 (active) and 0.934 (inactive): S. cerevisiae deletion strains, locus YHR030C, strain SLT2, stronger effect = lower value
inactive: S. cerevisiae deletion strains, locus YBR021W, strain FUR4, stronger effect = lower value 0.925 | S. cerevisiae deletion strains, locus YBR229C, strain ROT2, stronger effect = lower value 0.929 | S. cerevisiae deletion strains, locus YDL185W, strain tfp1, stronger effect = lower value 0.923 | S. cerevisiae deletion strains, locus YDR150W, strain NUM1, stronger effect = lower value 0.944 | S. cerevisiae deletion strains, locus YEL061C, strain CIN8, stronger effect = lower value 0.938 | S. cerevisiae deletion strains, locus YER155C, strain BEM2, stronger effect = lower value 0.926 | S. cerevisiae deletion strains, locus YGL078C, strain dbp3, stronger effect = lower value 0.956 | S. cerevisiae deletion strains, locus YHR079C, strain IRE1, stronger effect = lower value 0.926 | S. cerevisiae deletion strains, locus YHR094C, strain hxt1, stronger effect = lower value 0.936 | S. cerevisiae deletion strains, locus YIL066C, strain RNR3, stronger effect = lower value 0.882 | S. cerevisiae deletion strains, locus YIL073C, strain SPO22, stronger effect = lower value 0.803 | S. cerevisiae deletion strains, locus YIL125W, strain kgd1, stronger effect = lower value 0.956 | S. cerevisiae deletion strains, locus YJL134W, strain LCB3, stronger effect = lower value 0.946 | S. cerevisiae deletion strains, locus YJR043C, strain POL32, stronger effect = lower value 0.863 | S. cerevisiae deletion strains, locus YJR066W, strain TOR1, stronger effect = lower value 0.867 | S. cerevisiae deletion strains, locus YKL068W, stronger effect = lower value 0.96 | S. cerevisiae deletion strains, locus YKL085W, strain MDH1 (second series), stronger effect = lower value 0.945 | S. cerevisiae deletion strains, locus YKL085W, strain MDH1, stronger effect = lower value 0.945 | S. cerevisiae deletion strains, locus YKL190W, strain CNB1, stronger effect = lower value 0.922 | S. cerevisiae deletion strains, locus YLR039C, strain RIC1, stronger effect = lower value 0.778 | S. cerevisiae deletion strains, locus YLR102C, strain apc9, stronger effect = lower value 0.93 | S. cerevisiae deletion strains, locus YLR113W, strain HOG1, stronger effect = lower value 0.937 | S. cerevisiae deletion strains, locus YLR262C, strain YPT6, stronger effect = lower value 0.801 | S. cerevisiae deletion strains, locus YLR371W, strain rom2, stronger effect = lower value 0.932 | S. cerevisiae deletion strains, locus YMR307W, strain GAS1, stronger effect = lower value 0.652 | S. cerevisiae deletion strains, locus YNL128W, strain TEP1, stronger effect = lower value 0.942 | S. cerevisiae deletion strains, locus YNL153C, strain GIM3, stronger effect = lower value 0.891 | S. cerevisiae deletion strains, locus YNL183C, strain NPR1, stronger effect = lower value 0.88 | S. cerevisiae deletion strains, locus YNL250W, strain rad50, stronger effect = lower value 0.9 | S. cerevisiae deletion strains, locus YNL322C, strain KRE1, stronger effect = lower value 0.947 | S. cerevisiae deletion strains, locus YOL012C, strain htz1 0.77 | S. cerevisiae deletion strains, locus YOR061W, strain CKA2, stronger effect = lower value 0.937 | S. cerevisiae deletion strains, locus YOR069W, strain VPS5, stronger effect = lower value 0.979 | S. cerevisiae deletion strains, locus YOR136W, strain idh2, stronger effect = lower value 0.922 | S. cerevisiae deletion strains, locus YOR231W, strain MKK1, stronger effect = lower value 0.918 | S. cerevisiae deletion strains, locus YPL055C, strain LGE1, stronger effect = lower value 0.767 | S. cerevisiae deletion strains, locus YPL241C, strain CIN2, stronger effect = lower value 0.959 | S. cerevisiae deletion strains, locus YPL256C, strain CLN2, stronger effect = lower value 0.939 | S. cerevisiae deletion strains, locus YPR141C, strain kar3, stronger effect = lower value 0.944
0.426 (active) and 0.93 (inactive): S. cerevisiae deletion strains, locus YJL095W, strain BCK1, stronger effect = lower value
